The values that follow come from PubChem BioAssay (Tox21).

Structures are written as SMILES. A number with no mark means an inactive call. Inconclusive results are not listed. The source made the active and inactive calls. Calls follow the shape of the dose curve; as a rule, active = well fitted curve in the direction sought with a large enough effect in the repeat runs; inconclusive = weak or mixed curves; inactive = no such curve, though single readings can be large; an effect the other way counts as inactive or inconclusive.

Test [1] is described as follows: Human pregnane X receptor (PXR) small molecule agonists, qHTS cell viability counter screen (AID 1346977). Also: nearly all actives have a fitted effect of over 50% in size. The procedure, abridged:
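PXR-Luc HepG2, 2,000 cells/well, 5% charcoal-stripped FBS; 5hr settle; cpd 24hr, 37C/5% CO2; CellTiter-Fluor at 23hr, read 1hr later (fluorescence).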
(In general: Quantitative high-throughput screening tests each substance at several concentrations.)

Test [2] in a line: Caspase-3/7 induction in HepG2 cells by small molecules, qHTS assay (AID 1346978). Also: nearly all actives have a fitted effect of over 15% in size. The procedure, abridged: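 Caspase-3/7 induction was measured by Caspase-Glo 3/7 luminescence (30 min, room temperature) after a 17 hr compound exposure of wild-type HepG2 cells seeded at 2,000 per well and pre-incubated 5 hr.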
Test [3] is described as follows: Caspase-3/7 induction in CHO-K1 cells by small molecules, qHTS cell viability counter screen (AID 1346979). Also: nearly all actives have a fitted effect of over 35% in size. The procedure, abridged: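 Cells (CHO-K1, wild type) are plated at 1,500 per well and incubated 5hr. Test compounds in DMSO are then pinned in, followed by 16hr at 37C and 5% CO2. Viability is read by CellTiter-Fluor fluorescence after 1hr.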
Test [4] can be described thus: Caspase-3/7 induction in CHO-K1 cells by small molecules, qHTS assay (AID 1346980). Also: nearly all actives have a fitted effect of over 15% in size. The procedure, abridged: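 Luminescent Caspase-Glo 3/7 read (30min, room temperature) quantified apoptosis induction. Cells were wild-type CHO-K1, treated with compound for 17hr at 37 C and 5% CO2.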
Test [5] can be described thus: Caspase-3/7 induction in HepG2 cells by small molecules, qHTS cell viability counter screen (AID 1346981). Also: series mostly up to about 92 µM; nearly all actives have a fitted effect of over 30% in size. The procedure, abridged: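 Viability determined by CellTiter-Fluor fluorescence in HepG2 wells also used for the luminescent Caspase-Glo 3/7 read. Compounds were present for 16 hr at 37 C, 5% CO2 before reagent addition.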
The target of test [6] is Nuclear receptor subfamily 1 group I member 2 (Homo sapiens) (UniProt O75469). Kind of test: Human pregnane X receptor (PXR) small molecule agonists, qHTS assay (AID 1346982). Also: nearly all actives have a fitted effect of over 35% in size. Also: potency is read from the fitted curve at half-maximal effect. The procedure, abridged:
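Compound-induced hPXR transactivation of a CYP3A4 luciferase reporter was scored in HepG2 PXR-Luc cells over 24 hr at 37 C, 5% CO2, by luminescence.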

Test [7] has as its target Cytochrome P450 2D6 (Homo sapiens) (UniProt P10635). The test can be described thus: Cytochrome P450 Family 2 Subfamily D Member 6 (CYP2D6) small molecule antagonists: luciferase reporter qHTS assay (AID 1671196). Also: nearly all actives have a fitted effect of over 50% in size. Also: potency is read from the fitted curve at half-maximal effect. The procedure, abridged:
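Each well received CYP2D6 with its proluciferin substrate and chemical, sat 10 min, then got NADPH regeneration solution for 1 h at room temperature. Luminescence in RLU served as the activity measure.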
A general note: In a reporter assay the amount or activity of a reporter protein is the signal.

Test [8] has as its target Cytochrome P450 2C19 (Homo sapiens) (UniProt P33261). The test can be described thus: Cytochrome P450 Family 2 Subfamily C Member 19 (CYP2C19) small molecule antagonists: luciferase reporter qHTS assay (AID 1671197). Also: nearly all actives have a fitted effect of over 65% in size. Also: potency is read from the fitted curve at half-maximal effect. The procedure, abridged:
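P450-Glo CYP2C19 screening system; proluciferin substrate; DMSO compound stocks; 10 min RT preincubation; NADPH regeneration, 1 h at 37C; luciferin detection reagent, 20 min RT; luminescence as RLU.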

In test [9] the target is Cytochrome P450 2C9 (Homo sapiens) (UniProt P11712). Kind of test: Cytochrome P450 Family 2 Subfamily C Member 9 (CYP2C9) small molecule antagonists: luciferase reporter qHTS assay (AID 1671198). Also: nearly all actives have a fitted effect of over 50% in size. Also: potency is read from the fitted curve at half-maximal effect. The gist of the method:
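Enzyme-substrate mix preincubated with compound 10 min at room temperature; reaction started with NADPH regeneration solution, 1 h 37C. Luminescent luciferin product read after 20 min detection reagent.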

Test [10] deals with Cytochrome P450 1A2 (Homo sapiens) (UniProt P05177). Kind of test: Cytochrome P450 Family 1 Subfamily A Member 2 (CYP1A2) small molecule antagonists: luciferase reporter qHTS assay (AID 1671199). Also: nearly all actives have a fitted effect of over 50% in size. Also: potency is read from the fitted curve at half-maximal effect. The procedure, abridged:
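Enzymatic CYP1A2 assay, human, luminescent: 10 min compound–enzyme–substrate preincubation, 1 h NADPH-dependent turnover, 20 min detection step, room temperature throughout. Reduced light indicates lower CYP1A2 activity.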

The target of test [11] is Voltage-gated inwardly rectifying potassium channel KCNH2 (Homo sapiens) (UniProt Q12809). Kind of test: Human Ether-a-go-go-Related Gene (hERG) channel small molecule antagonists: fluorescence cell-based qHTS assay (AID 1671200). The gist of the method: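 Channel function was assessed by thallium flux. Cells seeded the previous day and kept at 37 C took up FluxOR II dye over 1 h in the dark at room temperature, then sat another 10 min before stimulation.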
Chain of Voltage-gated inwardly rectifying potassium channel KCNH2 (Homo sapiens) (Q12809 whole entry, looked up): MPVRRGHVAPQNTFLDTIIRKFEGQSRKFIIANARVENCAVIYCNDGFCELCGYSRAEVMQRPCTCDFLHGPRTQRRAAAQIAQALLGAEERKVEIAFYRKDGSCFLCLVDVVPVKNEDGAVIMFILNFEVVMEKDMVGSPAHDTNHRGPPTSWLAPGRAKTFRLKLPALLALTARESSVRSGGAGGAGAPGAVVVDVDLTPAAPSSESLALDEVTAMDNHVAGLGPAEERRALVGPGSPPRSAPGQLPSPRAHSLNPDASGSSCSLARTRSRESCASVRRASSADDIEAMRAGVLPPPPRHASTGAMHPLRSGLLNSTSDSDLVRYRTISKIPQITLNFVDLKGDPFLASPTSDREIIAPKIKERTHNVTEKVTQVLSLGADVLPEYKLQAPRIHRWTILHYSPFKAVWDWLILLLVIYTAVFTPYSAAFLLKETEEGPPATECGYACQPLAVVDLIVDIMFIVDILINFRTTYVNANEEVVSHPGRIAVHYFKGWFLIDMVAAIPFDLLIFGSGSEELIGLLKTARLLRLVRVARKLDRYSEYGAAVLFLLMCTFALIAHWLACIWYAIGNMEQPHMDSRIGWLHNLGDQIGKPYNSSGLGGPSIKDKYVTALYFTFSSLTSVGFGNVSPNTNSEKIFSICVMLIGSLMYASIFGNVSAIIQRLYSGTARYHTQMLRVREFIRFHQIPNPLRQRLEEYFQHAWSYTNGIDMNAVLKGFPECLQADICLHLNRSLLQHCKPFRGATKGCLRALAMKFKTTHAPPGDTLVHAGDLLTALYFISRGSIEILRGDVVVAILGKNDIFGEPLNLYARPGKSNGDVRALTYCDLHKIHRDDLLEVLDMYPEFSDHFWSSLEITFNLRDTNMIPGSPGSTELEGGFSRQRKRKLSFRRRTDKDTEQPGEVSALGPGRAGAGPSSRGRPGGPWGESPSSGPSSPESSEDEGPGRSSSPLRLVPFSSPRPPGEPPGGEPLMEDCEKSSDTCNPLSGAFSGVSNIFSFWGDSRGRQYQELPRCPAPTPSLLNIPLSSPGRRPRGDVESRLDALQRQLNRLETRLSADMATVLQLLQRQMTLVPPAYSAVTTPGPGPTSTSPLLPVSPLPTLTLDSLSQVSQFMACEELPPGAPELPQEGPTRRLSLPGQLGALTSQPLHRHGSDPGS
On the technique in general: The hERG channel carries a current that helps repolarise heart muscle cells.

Test [12] deals with Cytochrome P450 3A4 (Homo sapiens) (UniProt P08684). The test can be described thus: Cytochrome P450 Family 3 Subfamily A Member 4 (CYP3A4) small molecule antagonists: luciferase reporter qHTS assay (AID 1671201). Also: nearly all actives have a fitted effect of over 50% in size. Also: potency is read from the fitted curve at half-maximal effect. The gist of the method:
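Compounds in DMSO were pin-transferred onto CYP3A4 enzyme-substrate mix and held 10 min at room temperature. NADPH regenerating solution started the reaction for 1 h; luciferin detection reagent stopped it, and luminescence was read after 20 min.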

Test [13] has as its target Nuclear receptor subfamily 1 group I member 2 (Rattus norvegicus) (UniProt Q9R1A7). The test can be described thus: Rat pregnane X receptor (rPXR) activation by small molecules, qHTS assay (AID 1346983). Also: nearly all actives have a fitted effect of over 20% in size. The following applies: rPXR luciferase reporter cells, One-Glo luminescence, 24 h; max activation: stronger effect = higher value. The procedure, abridged:
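Luminescent readout (One-Glo luciferase, 30 min room temperature) followed 24 hr compound treatment at 37 C of rPXR cells plated 2,000 per well and preincubated 5hr; qHTS format with compounds delivered in DMSO.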

The target in test [14] is Nuclear receptor subfamily 1 group I member 2 (Homo sapiens) (UniProt O75469). Kind of test: CYP3A4 induction through human pregnane X receptor (PXR) by small molecules, qHTS assay (AID 1346984). Also: nearly all actives have a fitted effect of over 40% in size. The procedure, abridged: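 Readings come from a luciferase reporter: DPX-2 cells, which are HepG2 cotransfected with PXR and a CYP3A4-promoter construct, were exposed to test compounds for 24 h at 37C before One-Glo detection.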
Chain of Nuclear receptor subfamily 1 group I member 2 (Homo sapiens) (O75469 whole entry, looked up): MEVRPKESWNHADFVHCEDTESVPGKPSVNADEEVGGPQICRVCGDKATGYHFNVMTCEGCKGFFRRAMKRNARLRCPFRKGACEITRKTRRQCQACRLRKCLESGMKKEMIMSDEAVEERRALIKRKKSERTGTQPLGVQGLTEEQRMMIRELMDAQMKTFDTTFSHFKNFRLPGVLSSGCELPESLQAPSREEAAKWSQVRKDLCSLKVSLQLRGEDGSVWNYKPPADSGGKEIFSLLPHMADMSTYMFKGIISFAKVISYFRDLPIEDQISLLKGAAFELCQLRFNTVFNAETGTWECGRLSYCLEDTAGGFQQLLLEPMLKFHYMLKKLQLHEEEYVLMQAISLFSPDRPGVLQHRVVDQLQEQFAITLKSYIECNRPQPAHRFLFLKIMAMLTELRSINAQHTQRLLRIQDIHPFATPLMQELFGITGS
% is scaled to controls: 0 for no effect and ±100 for the full control effect.

Chain of Cytochrome P450 1A2 (Homo sapiens) (P05177 whole entry, looked up): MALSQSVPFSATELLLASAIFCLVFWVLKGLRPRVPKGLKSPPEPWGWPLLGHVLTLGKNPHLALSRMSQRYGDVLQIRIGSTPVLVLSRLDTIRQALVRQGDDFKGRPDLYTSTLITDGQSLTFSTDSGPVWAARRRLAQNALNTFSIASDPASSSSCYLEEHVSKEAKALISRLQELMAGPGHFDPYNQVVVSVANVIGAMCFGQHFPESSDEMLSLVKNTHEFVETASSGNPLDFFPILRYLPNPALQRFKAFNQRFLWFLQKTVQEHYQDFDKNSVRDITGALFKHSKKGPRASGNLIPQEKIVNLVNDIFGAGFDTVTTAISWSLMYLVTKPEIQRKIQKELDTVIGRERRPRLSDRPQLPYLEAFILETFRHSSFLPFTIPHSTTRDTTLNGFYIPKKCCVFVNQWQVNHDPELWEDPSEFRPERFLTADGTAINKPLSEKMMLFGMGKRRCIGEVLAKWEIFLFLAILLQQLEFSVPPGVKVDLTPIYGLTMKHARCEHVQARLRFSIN
Chain of Cytochrome P450 2C19 (Homo sapiens) (P33261 whole entry, looked up): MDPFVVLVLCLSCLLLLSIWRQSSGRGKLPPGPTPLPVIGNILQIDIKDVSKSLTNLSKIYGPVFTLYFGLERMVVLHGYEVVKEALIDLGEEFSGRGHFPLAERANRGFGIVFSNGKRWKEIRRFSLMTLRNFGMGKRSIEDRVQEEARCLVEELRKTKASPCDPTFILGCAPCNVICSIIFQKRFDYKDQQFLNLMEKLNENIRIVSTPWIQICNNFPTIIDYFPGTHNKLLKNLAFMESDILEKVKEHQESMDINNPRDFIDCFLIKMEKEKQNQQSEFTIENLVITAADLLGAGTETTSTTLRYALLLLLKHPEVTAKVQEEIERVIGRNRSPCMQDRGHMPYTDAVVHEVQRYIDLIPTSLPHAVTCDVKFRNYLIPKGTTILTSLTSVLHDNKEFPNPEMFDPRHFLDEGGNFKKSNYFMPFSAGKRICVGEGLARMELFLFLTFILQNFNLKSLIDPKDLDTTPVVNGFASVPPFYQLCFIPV
Chain of Cytochrome P450 2C9 (Homo sapiens) (P11712 whole entry, looked up): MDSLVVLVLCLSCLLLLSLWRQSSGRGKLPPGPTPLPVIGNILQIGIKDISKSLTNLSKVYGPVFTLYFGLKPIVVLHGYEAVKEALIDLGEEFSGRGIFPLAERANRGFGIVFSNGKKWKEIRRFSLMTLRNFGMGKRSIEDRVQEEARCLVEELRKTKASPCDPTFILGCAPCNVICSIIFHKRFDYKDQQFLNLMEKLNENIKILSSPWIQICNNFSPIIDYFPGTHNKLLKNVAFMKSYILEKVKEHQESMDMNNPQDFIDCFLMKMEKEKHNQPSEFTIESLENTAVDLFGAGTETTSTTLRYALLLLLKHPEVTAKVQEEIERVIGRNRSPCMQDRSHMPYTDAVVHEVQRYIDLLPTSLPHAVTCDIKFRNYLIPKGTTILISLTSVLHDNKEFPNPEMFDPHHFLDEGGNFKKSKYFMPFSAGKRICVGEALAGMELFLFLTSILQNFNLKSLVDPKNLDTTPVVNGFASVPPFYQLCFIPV
Chain of Cytochrome P450 3A4 (Homo sapiens) (P08684 whole entry, looked up): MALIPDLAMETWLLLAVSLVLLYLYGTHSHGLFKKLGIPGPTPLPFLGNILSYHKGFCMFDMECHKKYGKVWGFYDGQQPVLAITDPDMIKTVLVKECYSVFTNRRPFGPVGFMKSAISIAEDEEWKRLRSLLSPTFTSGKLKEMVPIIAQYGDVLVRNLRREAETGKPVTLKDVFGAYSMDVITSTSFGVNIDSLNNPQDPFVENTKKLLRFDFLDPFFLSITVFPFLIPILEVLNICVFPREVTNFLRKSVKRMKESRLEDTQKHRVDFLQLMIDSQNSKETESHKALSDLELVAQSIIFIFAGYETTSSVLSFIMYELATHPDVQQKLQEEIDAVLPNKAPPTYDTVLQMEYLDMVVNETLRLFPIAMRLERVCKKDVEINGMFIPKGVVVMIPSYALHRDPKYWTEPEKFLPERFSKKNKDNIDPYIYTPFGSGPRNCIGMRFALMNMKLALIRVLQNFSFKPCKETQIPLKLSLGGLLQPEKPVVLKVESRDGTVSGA
Chain of Cytochrome P450 2D6 (Homo sapiens) (P10635 whole entry, looked up): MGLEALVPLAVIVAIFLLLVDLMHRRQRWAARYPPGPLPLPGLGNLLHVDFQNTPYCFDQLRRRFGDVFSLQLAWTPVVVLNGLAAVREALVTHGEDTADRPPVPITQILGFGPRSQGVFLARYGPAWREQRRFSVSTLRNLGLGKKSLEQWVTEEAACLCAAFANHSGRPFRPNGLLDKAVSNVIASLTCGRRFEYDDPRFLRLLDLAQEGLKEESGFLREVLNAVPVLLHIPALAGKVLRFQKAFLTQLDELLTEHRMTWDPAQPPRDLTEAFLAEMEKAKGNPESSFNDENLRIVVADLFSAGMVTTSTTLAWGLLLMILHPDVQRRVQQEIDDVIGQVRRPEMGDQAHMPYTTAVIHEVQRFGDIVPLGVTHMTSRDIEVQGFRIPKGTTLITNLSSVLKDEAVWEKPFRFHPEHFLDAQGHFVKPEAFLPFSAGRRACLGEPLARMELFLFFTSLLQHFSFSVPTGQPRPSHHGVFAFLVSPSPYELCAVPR
Chain of Nuclear receptor subfamily 1 group I member 2 (Rattus norvegicus) (Q9R1A7 whole entry, looked up): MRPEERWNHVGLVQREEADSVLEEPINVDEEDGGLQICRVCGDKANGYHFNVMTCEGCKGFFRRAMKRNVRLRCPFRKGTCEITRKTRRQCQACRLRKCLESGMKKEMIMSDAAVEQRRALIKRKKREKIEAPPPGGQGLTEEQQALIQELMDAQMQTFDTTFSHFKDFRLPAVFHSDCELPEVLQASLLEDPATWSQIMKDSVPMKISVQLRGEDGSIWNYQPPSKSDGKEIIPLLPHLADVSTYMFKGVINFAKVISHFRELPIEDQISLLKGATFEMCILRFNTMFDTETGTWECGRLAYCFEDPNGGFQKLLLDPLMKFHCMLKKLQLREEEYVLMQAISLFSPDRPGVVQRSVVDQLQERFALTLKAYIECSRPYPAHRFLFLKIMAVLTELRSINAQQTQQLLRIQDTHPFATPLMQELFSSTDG

For the compound `O=C(O)c1ccc(O)c(O)c1`, the Potency entry in test [1], in test [2], in test [3], in test [4], in test [5] and in test [6] was “inactive” throughout. Besides, the Potency entry in test [7], in test [11] and in [12] was “inactive” each time. The Potency is 79.6 µM (active) in test [8], 35.5 µM (active) in [9] and 31.7 µM (active) in test [10].
`Cc1c(Cl)cccc1[N+](=O)[O-]`: the Potency result in [1], in [2], in [3], in test [4], in [5] and in test [6] was “inactive” in each case. The Potency entry in [7], in [8], in test [9], in test [10] and in test [11] was “inactive” each time.
Regarding `CC1(C)C(=O)NC(=O)N1CO`, the Potency result in [1], in test [2], in test [3], in test [4], in [5] and in [6] was “inactive” in each case. In addition, the Potency entry in [7], in [8], in test [9], in test [10], in test [11] and in test [12] was “inactive” each time.
With `O=C(O)c1cc(C(=O)O)cc([N+](=O)[O-])c1`, the Potency entry in test [1], in [2], in test [3], in test [4], in test [5] and in test [6] was “inactive” each time. The Potency result in test [7], in test [8], in [9] and in [11] was “inactive” each time.
On to `CC1(C)CC(=O)CC(C)(C)N1`, for which the Potency result in test [1], in test [2], in [3], in test [4], in test [5] and in [6] was “inactive” each time. Further, the Potency result in test [7], in test [8], in [9], in test [10] and in [11] was “inactive” in each case.
`CC(C)CC(C)(C)C`: the Potency result in test [1], in test [2], in test [3], in test [4], in test [5] and in test [6] was “inactive” throughout. The Potency was 36.9 µM (active) in [7]; 20.8 µM (active) in test [8]; 36.9 µM (active) in test [9]; 7.37 µM (active) in test [10]; 32.9 µM (active) in test [12].
With `C/C=C1\[C@H]2C=C(C)C[C@]1(N)c1ccc(=O)[nH]c1C2`, the Potency result in test [1], in test [2], in [3], in [4], in test [5] and in test [6] was “inactive” each time. For the same compound, the Potency entry in [14], in test [8], in test [9], in test [10], in test [11] and in test [12] was “inactive” throughout. Further, the max activation in test [13] was -1.47%.
With `Clc1cccc(C(c2ccc3nc[nH]c3c2)n2ccnc2)c1` (stereo not drawn), the Potency entry in test [1], in test [2], in test [3], in test [4], in [5] and in test [6] was “inactive” throughout. In addition, the Potency result in test [14] and in test [11] was “inactive” throughout. The Potency was 2.75 µM (active) in test [8] and 8.71 µM (active) in [9].
`Cc1ccc(S(=O)(=O)NC(=O)NC2CCCC2)cc1`: the Potency result in test [1], in [2], in [3], in test [4], in test [5] and in [6] was “inactive” each time. The Potency entry in test [14], in test [7], in test [8], in [10] and in test [11] was “inactive” throughout. Also, in [13], the max activation was -4.06%.
Turning to `C/C(=C\C(C)CC(C)CC(C)C)C1CC(=O)OC1=O` (stereo not drawn), the Potency result in test [1], in test [2], in [3], in [4], in test [5] and in test [6] was “inactive” each time. Moreover, the Potency entry in [10] and in test [11] was “inactive” in each case. For the same compound, the Potency in [7] is 35.6 µM (active); in test [9] it was 56.4 µM (active).
Consider `COc1ccc(/C=C/S(=O)(=O)NC(=O)c2ccc(C)cc2Cl)cc1`, for which the Potency entry in [1], in test [2], in test [3], in test [4], in test [5] and in [7] was “inactive” throughout. Moreover, the Potency result in test [8], in [10], in test [11] and in [12] was “inactive” in each case. In test [6], the Potency is 27.3 µM (active).
